The full data set covers some 7,900 targets. This sample favours those with a hit. About 0.6% of all pairs of compound and target were hits.
Columns and labels:
Assay in all cases: log2 fold change, soluble protein after heating vs DMSO (PISA); higher = thermal stabilisation; K562 cells, 10 uM, 30 min; active = over 0.2 and 3.5 SD of the protein, either way, in both replicates (recomputed)
[1] = compound: COC1=CC=C(C=C1)CN2C=CC3=C2C=C(C=C3)C(=O)NO
Procedure, shortened: (§1)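 Soluble protein was quantified by TMTpro 16plex LC-MS/MS after channel sums were equalised. It was obtained as the supernatant after 21,000xg for 90 min from pooled aliquots of K562 cells (2×10^6 cells/mL, 10 μM compound, 30 min) heated for 3 min across 48°C-58°C and extracted in PBS with 0.5% NP-40 at 4°C. Thermal stability values are relative to control samples and come from duplicates. They are given as log2 fold changes.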

[2] = compound: CON(C)C(=O)N1N=C(c2cc(F)ccc2F)S[C@@]1(CCCN)c1ccccc1 [filanesib]
Procedure, shortened: as §1

[3] = compound: CO[C@H]1C[C@@H]2CC[C@@H](C)[C@@](O)(O2)C(=O)C(=O)N2CCCC[C@H]2C(=O)O[C@H]([C@H](C)C[C@@H]2CC[C@H](n3cnnn3)[C@H](OC)C2)CC(=O)[C@H](C)/C=C(\C)[C@@H](O)[C@@H](OC)C(=O)[C@H](C)C[C@H](C)/C=C/C=C/C=C/1C [zotarolimus]
Procedure, shortened: as §1

[4] = compound: COc1cc(C(=O)O)ccc1NC(=O)[C@@H]1N[C@@H](CC(C)(C)C)[C@](C#N)(c2ccc(Cl)cc2F)[C@H]1c1cccc(Cl)c1F [idasanutlin]
Procedure, shortened: as §1

[5] = compound: COc1cc(Nc2ncc3c(n2)-c2ccc(Cl)cc2C(c2c(F)cccc2OC)=NC3)ccc1C(=O)O [alisertib]
Procedure, shortened: as §1

[6] = compound: COc1cc2nc(-c3cc(F)ccc3O)nc(N[C@@H]3CNC[C@H]3C(C)(C)O)c2cc1OC
Procedure, shortened: as §1

[7] = compound: COc1cc2ncnc(Nc3ccc(F)c(Cl)c3)c2cc1OCCCN1CCOCC1 [gefitinib]
Procedure, shortened: as §1

[8] = compound: COc1cccc2cc(-c3nc([C@H]4CC[C@H](C(=O)O)CC4)n4ncnc(N)c34)[nH]c12
Procedure, shortened: as §1

[9] = compound: CS(=O)(=O)CCNCc1ccc(-c2ccc3ncnc(Nc4ccc(OCc5cccc(F)c5)c(Cl)c4)c3c2)o1 [lapatinib]
Procedure, shortened: as §1

[10] = compound: CS(=O)(=O)N1CCN(Cc2cc3nc(-c4cccc5[nH]ncc45)nc(N4CCOCC4)c3s2)CC1 [pictilisib]
Procedure, shortened: as §1

[11] = compound: CS(=O)(=O)c1ccc(-c2cnc(N)c(C(=O)Nc3ccccc3)n2)cc1
Procedure, shortened: as §1

[12] = compound: C[C@@H](Oc1cc(-c2cnn(C3CCNCC3)c2)cnc1N)c1c(Cl)ccc(F)c1Cl [crizotinib]
Procedure, shortened: as §1

[13] = compound: C[C@@H]1COCCN1C2=NC(=NC(=C2)C3(CC3)S(=O)(=O)C)C4=C5C=CNC5=CC=C4
Procedure, shortened: as §1

[14] = compound: C[C@H](C1=CC=C(C=C1)C(=O)NC2=C3C=CNC3=NC=C2)N
Procedure, shortened: as §1

[15] = compound: C[C@H](Nc1ncnc2nc[nH]c12)c1cc2cccc(Cl)c2c(=O)n1-c1ccccc1 [duvelisib]
Procedure, shortened: as §1

[16] = compound: Cc1cc(Nc2cc(CN3CCOCC3)c3nc(C)c(Cc4ccc(Cl)cc4F)n3n2)n[nH]1 [gandotinib]
Procedure, shortened: as §1

[17] = compound: Cc1cc(Nc2cc(N3CCN(C)CC3)nc(Sc3ccc(NC(=O)C4CC4)cc3)n2)n[nH]1 [tozasertib]
Procedure, shortened: as §1

[18] = compound: Cc1cc(SCc2sc(-c3ccc(C(F)(F)F)cc3)nc2C)ccc1OCC(=O)O
Procedure, shortened: as §1

[19] = compound: Cc1ccc(-n2nc(C(C)(C)C)cc2NC(=O)Nc2ccc(OCCN3CCOCC3)c3ccccc23)cc1 [doramapimod]
Procedure, shortened: as §1

[20] = compound: Cc1ccc(C(=O)N(CCCN)[C@@H](c2nc3cc(Cl)ccc3c(=O)n2Cc2ccccc2)C(C)C)cc1 [ispinesib]
Procedure, shortened: as §1

Measured: log2 fold change

KIF1B isoform 4 (UniProt O60333)
Sequence of UniProt O60333 (O60333 whole entry, looked up): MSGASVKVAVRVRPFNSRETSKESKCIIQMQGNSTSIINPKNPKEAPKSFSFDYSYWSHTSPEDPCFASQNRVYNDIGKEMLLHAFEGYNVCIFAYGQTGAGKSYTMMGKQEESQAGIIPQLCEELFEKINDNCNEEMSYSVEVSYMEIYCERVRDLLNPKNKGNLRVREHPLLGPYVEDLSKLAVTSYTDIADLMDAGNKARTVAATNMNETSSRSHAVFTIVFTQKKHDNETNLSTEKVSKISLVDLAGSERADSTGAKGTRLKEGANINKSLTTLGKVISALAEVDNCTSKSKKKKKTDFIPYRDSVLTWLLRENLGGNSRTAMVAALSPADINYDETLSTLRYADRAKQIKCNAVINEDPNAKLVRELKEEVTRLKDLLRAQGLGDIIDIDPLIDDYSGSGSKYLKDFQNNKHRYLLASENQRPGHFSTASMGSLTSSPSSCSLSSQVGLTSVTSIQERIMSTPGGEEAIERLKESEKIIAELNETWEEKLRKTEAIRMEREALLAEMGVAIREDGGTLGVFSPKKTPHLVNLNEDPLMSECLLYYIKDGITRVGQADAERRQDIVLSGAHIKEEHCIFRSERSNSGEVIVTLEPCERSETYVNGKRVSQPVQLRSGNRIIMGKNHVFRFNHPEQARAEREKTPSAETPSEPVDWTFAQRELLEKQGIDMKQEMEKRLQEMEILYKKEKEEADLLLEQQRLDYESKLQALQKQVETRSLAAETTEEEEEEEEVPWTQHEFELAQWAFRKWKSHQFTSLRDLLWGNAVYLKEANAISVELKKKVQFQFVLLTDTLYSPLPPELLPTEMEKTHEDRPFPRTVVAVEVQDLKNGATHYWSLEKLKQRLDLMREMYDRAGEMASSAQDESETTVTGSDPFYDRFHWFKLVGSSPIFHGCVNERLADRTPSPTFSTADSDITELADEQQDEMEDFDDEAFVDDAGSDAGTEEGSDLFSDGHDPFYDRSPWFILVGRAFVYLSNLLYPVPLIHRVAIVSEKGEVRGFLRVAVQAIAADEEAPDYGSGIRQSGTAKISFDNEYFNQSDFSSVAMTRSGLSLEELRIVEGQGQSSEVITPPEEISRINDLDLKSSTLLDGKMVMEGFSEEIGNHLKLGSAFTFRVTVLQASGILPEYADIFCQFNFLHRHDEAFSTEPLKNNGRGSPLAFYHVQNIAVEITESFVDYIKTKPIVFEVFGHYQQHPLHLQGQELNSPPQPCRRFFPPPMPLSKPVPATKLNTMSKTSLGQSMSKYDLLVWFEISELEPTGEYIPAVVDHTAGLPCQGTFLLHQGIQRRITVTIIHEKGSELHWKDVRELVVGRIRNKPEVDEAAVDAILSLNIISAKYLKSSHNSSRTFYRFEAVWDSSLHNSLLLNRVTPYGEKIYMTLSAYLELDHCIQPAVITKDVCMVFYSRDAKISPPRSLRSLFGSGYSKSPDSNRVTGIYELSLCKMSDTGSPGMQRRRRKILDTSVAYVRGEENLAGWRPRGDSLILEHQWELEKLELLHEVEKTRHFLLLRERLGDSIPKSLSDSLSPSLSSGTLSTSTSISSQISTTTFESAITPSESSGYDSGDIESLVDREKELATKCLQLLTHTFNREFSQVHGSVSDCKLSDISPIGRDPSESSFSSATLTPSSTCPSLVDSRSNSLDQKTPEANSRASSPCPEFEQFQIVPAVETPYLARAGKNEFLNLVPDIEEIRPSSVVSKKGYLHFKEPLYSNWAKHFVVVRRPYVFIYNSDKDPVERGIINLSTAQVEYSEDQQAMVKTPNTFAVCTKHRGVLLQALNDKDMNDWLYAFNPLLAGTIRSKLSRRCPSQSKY
inactive: [1] 0.008 | [2] -0.128 | [3] 0.024 | [4] -0.006 | [5] -0.044 | [6] -0.014 | [7] -0.004 | [8] -0.04 | [9] 0.013 | [10] 0.037 | [11] 0.002 | [12] -0.067 | [13] 0.048 | [14] 0.035 | [15] 0.011 | [16] -0.043 | [17] 0.03 | [18] 0.052 | [19] 0.029 | [20] -0.149

MFSD11 (UniProt O43934)
Sequence of UniProt O43934 (O43934 whole entry, looked up): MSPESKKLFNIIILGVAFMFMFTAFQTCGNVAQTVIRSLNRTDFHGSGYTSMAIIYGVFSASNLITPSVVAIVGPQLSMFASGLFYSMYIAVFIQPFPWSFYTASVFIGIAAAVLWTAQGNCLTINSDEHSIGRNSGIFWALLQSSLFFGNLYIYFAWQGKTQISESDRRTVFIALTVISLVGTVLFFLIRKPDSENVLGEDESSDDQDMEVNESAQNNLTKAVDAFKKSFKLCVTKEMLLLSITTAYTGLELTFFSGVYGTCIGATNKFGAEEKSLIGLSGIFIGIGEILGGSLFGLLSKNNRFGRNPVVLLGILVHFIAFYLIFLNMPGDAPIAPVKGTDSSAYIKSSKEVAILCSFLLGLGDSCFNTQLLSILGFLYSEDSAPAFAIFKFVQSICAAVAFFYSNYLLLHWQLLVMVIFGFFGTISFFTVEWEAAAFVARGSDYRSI
inactive: [1] -0.029 | [3] -0.003 | [4] -0.055 | [5] -0.009 | [6] -0.046 | [7] -0.064 | [8] -0.002 | [9] 0.041 | [10] 0.02 | [11] -0.098 | [13] -0.223 | [14] 0.074 | [15] 0.03 | [16] 0.036 | [17] -0.109 | [18] -0.063 | [19] 0.008
active: [2] -0.464 | [12] -0.683

LIAS (UniProt O43766)
inactive: [1] -0.131 | [2] -0.049 | [3] -0.097 | [4] -0.032 | [5] -0.041 | [6] 0.132 | [7] 0.014 | [8] 0.036 | [9] -0.051 | [10] 0.078 | [11] 0.035 | [12] 0.03 | [13] 0.039 | [14] 0.075 | [15] 0.043 | [16] 0.086 | [17] -0.015 | [18] -0.08 | [19] 0 | [20] -0.24

LYPLA2 (UniProt O95372)
inactive: [1] 0.188 | [2] 0.014 | [3] 0.002 | [4] 0.027 | [5] 0.121 | [6] -0.23 | [7] 0.047 | [8] 0.044 | [9] -0.048 | [10] -0.026 | [11] -0.028 | [12] 0.005 | [13] 0.299 | [14] -0.08 | [15] 0.189 | [16] -0.094 | [17] 0.056 | [18] 0.066 | [19] 0.016 | [20] 0.172

JMJD6 isoform 3 (UniProt Q6NYC1)
inactive: [1] -0.061 | [2] -0.039 | [3] 0.03 | [4] 0.019 | [5] 0.013 | [6] -0.088 | [7] 0.059 | [8] -0.021 | [9] -0.016 | [10] 0.039 | [11] -0.037 | [12] 0.046 | [13] 0.046 | [14] -0.034 | [15] 0.002 | [16] -0.147 | [17] 0.024 | [18] 0.029 | [19] 0.005 | [20] 0.039

MFF (UniProt Q9GZY8)
Sequence of UniProt Q9GZY8 (Q9GZY8 whole entry, looked up): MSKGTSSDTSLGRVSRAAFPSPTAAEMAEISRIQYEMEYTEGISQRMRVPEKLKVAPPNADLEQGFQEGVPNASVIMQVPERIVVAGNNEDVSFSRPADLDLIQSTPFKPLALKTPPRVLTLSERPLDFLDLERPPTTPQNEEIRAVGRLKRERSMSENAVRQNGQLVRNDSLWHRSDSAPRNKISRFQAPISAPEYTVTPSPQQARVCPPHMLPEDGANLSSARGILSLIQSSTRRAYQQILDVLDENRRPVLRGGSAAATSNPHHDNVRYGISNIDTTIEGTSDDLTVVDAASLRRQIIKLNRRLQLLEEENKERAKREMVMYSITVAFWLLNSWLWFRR
inactive: [1] 0.038 | [2] 0.075 | [3] -0.022 | [4] 0.053 | [5] 0.024 | [6] -0.141 | [7] 0.012 | [8] 0.128 | [9] -0.061 | [10] 0.103 | [11] -0.03 | [12] -0.051 | [13] -0.052 | [14] -0.023 | [15] 0.005 | [16] -0.036 | [17] -0.053 | [18] -0.085 | [19] -0.018 | [20] -0.088

KSR1 (UniProt Q8IVT5)
Sequence of UniProt Q8IVT5 (Q8IVT5 whole entry, looked up): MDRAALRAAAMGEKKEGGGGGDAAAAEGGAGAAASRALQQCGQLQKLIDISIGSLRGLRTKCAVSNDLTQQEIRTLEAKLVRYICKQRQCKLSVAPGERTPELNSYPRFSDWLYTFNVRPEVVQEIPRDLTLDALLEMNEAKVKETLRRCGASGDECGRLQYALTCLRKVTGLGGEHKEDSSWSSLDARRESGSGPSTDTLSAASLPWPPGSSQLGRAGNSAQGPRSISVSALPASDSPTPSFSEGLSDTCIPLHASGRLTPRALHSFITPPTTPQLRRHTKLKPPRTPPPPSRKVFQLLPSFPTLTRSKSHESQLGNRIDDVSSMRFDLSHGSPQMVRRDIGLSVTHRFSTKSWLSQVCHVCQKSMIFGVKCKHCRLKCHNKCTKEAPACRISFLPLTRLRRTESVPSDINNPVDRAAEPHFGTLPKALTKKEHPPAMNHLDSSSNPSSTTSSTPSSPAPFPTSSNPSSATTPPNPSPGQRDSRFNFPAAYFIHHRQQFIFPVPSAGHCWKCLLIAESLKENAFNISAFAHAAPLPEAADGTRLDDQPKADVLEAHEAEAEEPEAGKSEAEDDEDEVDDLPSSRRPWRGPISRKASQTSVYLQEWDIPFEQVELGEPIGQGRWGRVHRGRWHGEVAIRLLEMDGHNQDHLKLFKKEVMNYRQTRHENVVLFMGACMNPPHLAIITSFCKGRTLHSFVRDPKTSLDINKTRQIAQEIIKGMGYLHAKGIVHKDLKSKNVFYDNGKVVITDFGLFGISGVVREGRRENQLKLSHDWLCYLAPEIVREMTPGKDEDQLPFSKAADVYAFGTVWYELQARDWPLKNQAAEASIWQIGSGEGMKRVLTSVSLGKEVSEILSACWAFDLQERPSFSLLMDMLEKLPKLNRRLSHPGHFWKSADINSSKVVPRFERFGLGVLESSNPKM
inactive: [1] 0.015 | [2] 0.033 | [3] 0.016 | [4] 0.034 | [5] 0.123 | [6] -0.329 | [7] -0.028 | [8] 0.126 | [9] 0.087 | [10] 0.176 | [11] -0.017 | [12] -0.287 | [13] 0.036 | [14] 0.047 | [15] 0.031 | [16] -0.067 | [17] -0.221 | [18] -0.017 | [19] 0.052 | [20] -0.113

IGF2R (UniProt P11717)
active: [12] -0.871
inactive: [1] 0.041 | [2] 0.007 | [3] -0.014 | [4] -0.012 | [5] -0.058 | [6] -0.065 | [7] -0.003 | [8] 0 | [9] 0.015 | [10] 0.002 | [11] 0.031 | [13] -0.035 | [14] -0.035 | [15] 0.048 | [16] 0.017 | [17] 0.025 | [18] 0.019 | [19] -0.01 | [20] -0.115

MAP1LC3B2 (UniProt A6NCE7)
inactive: [1] -0.026 | [2] -0.062 | [3] 0.011 | [4] -0.022 | [5] -0.004 | [6] -0.032 | [7] -0.003 | [8] -0.035 | [9] -0.011 | [10] -0.004 | [11] 0.035 | [12] -0.047 | [13] 0.054 | [14] -0.144 | [15] 0.061 | [16] -0.012 | [17] 0.114 | [18] 0.011 | [19] 0.003 | [20] 0.02

KCT2 (UniProt Q8NC54)
inactive: [1] -0.015 | [2] -0.036 | [3] -0.044 | [4] -0.029 | [5] -0.074 | [6] 0.021 | [7] 0.032 | [8] 0.039 | [9] -0.002 | [10] 0.023 | [11] 0 | [12] -0.186 | [13] 0.074 | [14] -0.04 | [15] 0.064 | [16] 0.038 | [17] 0.033 | [18] 0.054 | [19] 0.091 | [20] -0.118

LARP1 (UniProt Q6PKG0)
inactive: [1] 0 | [2] 0.048 | [3] -0.048 | [4] 0.089 | [5] 0.137 | [6] -0.001 | [7] -0.049 | [8] -0.161 | [9] 0.023 | [10] -0.152 | [11] -0.04 | [12] -0.097 | [13] -0.172 | [14] 0.134 | [15] -0.121 | [16] 0.026 | [17] -0.001 | [18] 0.01 | [19] 0.06 | [20] -0.166

MED1 (UniProt Q15648)
inactive: [1] -0.051 | [2] 0.116 | [3] 0.042 | [4] 0.056 | [5] -0.056 | [6] -0.063 | [7] -0.039 | [8] 0.016 | [9] 0.114 | [10] 0.077 | [11] 0.011 | [12] 0.014 | [13] 0.043 | [14] 0.04 | [15] -0.044 | [16] -0.025 | [17] -0.031 | [18] -0.05 | [19] 0.11 | [20] -0.078

LEO1 (UniProt Q8WVC0)
inactive: [1] -0.038 | [2] 0.021 | [3] 0.175 | [4] 0.023 | [5] -0.08 | [6] -0.035 | [7] 0.009 | [8] -0.034 | [9] -0.032 | [10] 0.009 | [11] 0.092 | [12] 0.026 | [13] -0.202 | [14] -0.126 | [15] 0.008 | [16] -0.031 | [17] 0.114 | [18] -0.008 | [19] 0.071 | [20] 0.052

LUC7L3 (UniProt O95232)
Sequence of UniProt O95232 (O95232 whole entry, looked up): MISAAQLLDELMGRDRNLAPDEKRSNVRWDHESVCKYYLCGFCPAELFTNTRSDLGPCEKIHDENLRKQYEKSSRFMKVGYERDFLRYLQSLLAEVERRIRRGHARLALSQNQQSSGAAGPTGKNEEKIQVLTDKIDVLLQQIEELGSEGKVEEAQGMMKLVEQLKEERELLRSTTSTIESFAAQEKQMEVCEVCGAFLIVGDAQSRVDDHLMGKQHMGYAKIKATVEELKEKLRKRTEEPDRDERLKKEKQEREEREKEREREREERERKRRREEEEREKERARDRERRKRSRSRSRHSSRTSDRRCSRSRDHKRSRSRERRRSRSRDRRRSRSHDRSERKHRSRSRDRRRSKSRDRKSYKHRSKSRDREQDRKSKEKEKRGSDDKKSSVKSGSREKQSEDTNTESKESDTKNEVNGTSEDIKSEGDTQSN
inactive: [1] 0.106 | [2] 0.083 | [3] 0.003 | [4] 0.031 | [5] -0.009 | [6] 0.021 | [7] -0.04 | [8] 0.011 | [9] 0.045 | [10] 0.011 | [11] -0.001 | [12] -0.045 | [13] -0.022 | [15] -0.001 | [16] 0.065 | [17] 0.011 | [18] 0.02 | [19] 0 | [20] 0.099
active: [14] -0.219

MGST3 (UniProt O14880)
Sequence of UniProt O14880 (O14880 whole entry, looked up): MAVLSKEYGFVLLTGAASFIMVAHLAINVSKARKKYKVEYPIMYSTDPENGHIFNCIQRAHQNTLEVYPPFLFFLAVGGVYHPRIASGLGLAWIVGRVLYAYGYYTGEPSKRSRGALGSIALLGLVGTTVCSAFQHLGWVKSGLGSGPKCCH
inactive: [1] -0.021 | [2] -0.035 | [3] -0.005 | [4] 0.012 | [5] 0.008 | [6] 0.001 | [7] 0.002 | [8] 0.018 | [9] -0.009 | [10] 0.004 | [11] 0.058 | [12] 0.119 | [13] -0.013 | [14] -0.075 | [15] -0.002 | [16] -0.006 | [17] -0.018 | [18] -0.054 | [19] -0.031 | [20] 0.03

KIF2C (UniProt Q99661)
Sequence of UniProt Q99661 (Q99661 whole entry, looked up): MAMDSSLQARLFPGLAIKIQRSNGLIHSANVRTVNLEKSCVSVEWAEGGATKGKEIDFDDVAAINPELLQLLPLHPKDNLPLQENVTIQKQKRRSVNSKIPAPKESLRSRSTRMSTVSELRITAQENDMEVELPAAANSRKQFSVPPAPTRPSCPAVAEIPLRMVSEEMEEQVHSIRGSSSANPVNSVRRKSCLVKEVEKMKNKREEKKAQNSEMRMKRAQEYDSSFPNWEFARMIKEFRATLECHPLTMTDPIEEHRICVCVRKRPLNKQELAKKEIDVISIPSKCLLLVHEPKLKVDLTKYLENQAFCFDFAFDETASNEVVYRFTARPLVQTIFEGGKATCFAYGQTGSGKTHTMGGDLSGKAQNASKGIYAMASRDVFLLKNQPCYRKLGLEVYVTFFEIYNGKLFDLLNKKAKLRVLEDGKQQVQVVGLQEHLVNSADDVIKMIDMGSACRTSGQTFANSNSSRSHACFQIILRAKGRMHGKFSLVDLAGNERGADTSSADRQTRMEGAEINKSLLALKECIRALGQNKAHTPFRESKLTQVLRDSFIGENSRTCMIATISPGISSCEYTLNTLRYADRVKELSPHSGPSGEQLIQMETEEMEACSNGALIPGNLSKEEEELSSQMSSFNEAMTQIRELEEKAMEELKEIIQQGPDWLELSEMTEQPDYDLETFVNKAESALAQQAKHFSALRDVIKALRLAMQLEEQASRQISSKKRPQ
inactive: [1] 0.063 | [2] -0.033 | [3] 0.001 | [4] -0.046 | [5] -0.008 | [6] 0.09 | [7] 0.006 | [8] -0.081 | [9] -0.048 | [10] 0.008 | [11] -0.016 | [12] -0.171 | [13] -0.028 | [14] 0.012 | [15] -0.048 | [16] -0.065 | [17] -0.035 | [18] 0.082 | [19] 0.007 | [20] -0.028

Source: the supplement of paper PMC10849652
